Experimental data: PubChem BioAssay (NCATS)
Inconclusive results are not listed. Calls of active or inactive are those of the source. Calls come from the whole dose curve; as a rule, active = well fitted curve in the direction sought with a large enough effect; inconclusive = small, poorly fitted or top-dose-only effect, or another doubt; inactive = no such curve, though single readings can be large; an effect the other way counts as inactive or inconclusive.

Assays:
[1] = target: Ubiquitin carboxyl-terminal hydrolase 1 (Homo sapiens) (UniProt O94782); assay: Inhibitors of USP1/UAF1: Pilot qHTS (AID 504865);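 note: rhodamine fluorescence freed from ubiquitin-rhodamine substrate followed over time; top concentration of the series differs between compounds; % is set by controls: 0 for no effect and ±100 for the full control effect; nearly all actives have a fitted effect of over 35% in size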
Method in brief: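 In 50mM HEPES pH 7.8 containing 0.5mM EDTA, 1mM TCEP, 0.1 mg/ml BSA and 0.01% Tween-20, 1nM USP1/UAF1 is exposed to compound for 15 min, then Ub-Rho (150nM final) is added and fluorescence is read over time.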

[2] = target: Luciferin 4-monooxygenase (Photinus pyralis) (UniProt P08659); assay: Biochemical firefly luciferase enzyme assay for NPC (AID 624030);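 note: purified P. pyralis luciferase at 10 nM with luciferin and ATP substrate; 0% = DMSO and -100% = full luciferase inhibition by PTC124 control; nearly all actives have a fitted effect of over 70% in size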
Method in brief: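 Direct inhibition of firefly luciferase enzyme (10 nM final, 50 mM Tris Acetate) assessed by luminescence within 5 minutes. Percent activity scaled between DMSO and PTC124 positive control, with concentration-effect curves classified by fit quality and response.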

[3] = S16 Schwann cell viability assay (CellTiter-Glo assay) (AID 624031);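 note: cellular ATP luminescence as a viability measure; plate controls were DMSO-treated cells for no effect and cell-free wells for full effect; nearly all actives have a fitted effect of over 70% in size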
Method in brief: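 Native S16 rat Schwann cells in DMEM/10% FBS without phenol red were incubated overnight, then exposed to compounds for 24 h at 37 °C/5% CO2. Viability was read as ATP luminescence (CellTiter-Glo), normalized to no-cell wells and DMSO (0%).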

[4] = S16 Schwann cell PMP22 intronic element firefly luciferase assay (AID 624032);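 note: plate controls were DMSO for no effect and PTC124 positive control mean for full effect; nearly all actives have a fitted effect of over 30% in size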
Method in brief: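 Luciferase reporter of PMP22 intronic-element expression in stably transfected S16 rat Schwann cells, read by ONE-Glo luminescence after 24 h compound exposure at 37 C. Activity scaled between DMSO (0%) and positive-control PTC124; concentration-effect curves quality-classified.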

[5] = qHTS profiling for inhibitors of Plasmodium falciparum proliferation (AID 504749);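 note: 0% = DMSO vehicle and full inhibition = artemisinin control; nearly all actives have a fitted effect of over 60% in size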; settings: P. falciparum in erythrocytes, SYBR Green DNA, 72 h, at 28.7 µM (top of the series)
Method in brief: (§1)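 In a 72 h erythrocytic culture (37 C, humidified, 5% CO2) at 2.5% hematocrit and 0.3% starting parasitemia, compounds were tested; SYBR Green I in detergent lysis buffer stained parasite DNA overnight.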

3D7 = assay: as above; settings: P. falciparum in erythrocytes, SYBR Green DNA, 72 h; series mostly up to 28.7 µM
Method in brief: as §1

7G8 = assay: as above; settings: P. falciparum in erythrocytes, SYBR Green DNA, 72 h; series mostly up to 28.7 µM
Method in brief: as §1

AA1029 = assay: as above; settings: P. falciparum in erythrocytes, SYBR Green DNA, 72 h; series mostly up to 28.7 µM
Method in brief: as §1

AS120 = assay: as above; settings: P. falciparum in erythrocytes, SYBR Green DNA, 72 h; series mostly up to 28.7 µM
Method in brief: as §1

ATS189 = assay: as above; settings: P. falciparum in erythrocytes, SYBR Green DNA, 72 h; series mostly up to 28.7 µM
Method in brief: as §1

ATS95 = assay: as above; settings: P. falciparum in erythrocytes, SYBR Green DNA, 72 h; series mostly up to 28.7 µM
Method in brief: as §1

C2A = assay: as above; settings: P. falciparum in erythrocytes, SYBR Green DNA, 72 h; series mostly up to 28.7 µM
Method in brief: as §1

CP185 = assay: as above; settings: P. falciparum in erythrocytes, SYBR Green DNA, 72 h; series mostly up to 28.7 µM
Method in brief: as §1

CP191 = assay: as above; settings: P. falciparum in erythrocytes, SYBR Green DNA, 72 h; series mostly up to 28.7 µM
Method in brief: as §1

CP192 = assay: as above; settings: P. falciparum in erythrocytes, SYBR Green DNA, 72 h; series mostly up to 28.7 µM
Method in brief: as §1

CP194 = assay: as above; settings: P. falciparum in erythrocytes, SYBR Green DNA, 72 h; series mostly up to 28.7 µM
Method in brief: as §1

CP201 = assay: as above; settings: P. falciparum in erythrocytes, SYBR Green DNA, 72 h; series mostly up to 28.7 µM
Method in brief: as §1

CP203 = assay: as above; settings: P. falciparum in erythrocytes, SYBR Green DNA, 72 h; series mostly up to 28.7 µM
Method in brief: as §1

CP211 = assay: as above; settings: P. falciparum in erythrocytes, SYBR Green DNA, 72 h; series mostly up to 28.7 µM
Method in brief: as §1

CP215 = assay: as above; settings: P. falciparum in erythrocytes, SYBR Green DNA, 72 h; series mostly up to 28.7 µM
Method in brief: as §1

CP217 = assay: as above; settings: P. falciparum in erythrocytes, SYBR Green DNA, 72 h; series mostly up to 28.7 µM
Method in brief: as §1

CP237 = assay: as above; settings: P. falciparum in erythrocytes, SYBR Green DNA, 72 h; series mostly up to 28.7 µM
Method in brief: as §1

CP238 = assay: as above; settings: P. falciparum in erythrocytes, SYBR Green DNA, 72 h; series mostly up to 28.7 µM
Method in brief: as §1

CP247 = assay: as above; settings: P. falciparum in erythrocytes, SYBR Green DNA, 72 h; series mostly up to 28.7 µM
Method in brief: as §1

CP250 = assay: as above; settings: P. falciparum in erythrocytes, SYBR Green DNA, 72 h; series mostly up to 28.7 µM
Method in brief: as §1

CP252 = assay: as above; settings: P. falciparum in erythrocytes, SYBR Green DNA, 72 h; series mostly up to 28.7 µM
Method in brief: as §1

CP256 = assay: as above; settings: P. falciparum in erythrocytes, SYBR Green DNA, 72 h; series mostly up to 28.7 µM
Method in brief: as §1

CP260 = assay: as above; settings: P. falciparum in erythrocytes, SYBR Green DNA, 72 h; series mostly up to 28.7 µM
Method in brief: as §1

CP262 = assay: as above; settings: P. falciparum in erythrocytes, SYBR Green DNA, 72 h; series mostly up to 28.7 µM
Method in brief: as §1

CP265 = assay: as above; settings: P. falciparum in erythrocytes, SYBR Green DNA, 72 h; series mostly up to 28.7 µM
Method in brief: as §1

CP266 = assay: as above; settings: P. falciparum in erythrocytes, SYBR Green DNA, 72 h; series mostly up to 28.7 µM
Method in brief: as §1

CP268 = assay: as above; settings: P. falciparum in erythrocytes, SYBR Green DNA, 72 h; series mostly up to 28.7 µM
Method in brief: as §1

CP269 = assay: as above; settings: P. falciparum in erythrocytes, SYBR Green DNA, 72 h; series mostly up to 28.7 µM
Method in brief: as §1

CP286 = assay: as above; settings: P. falciparum in erythrocytes, SYBR Green DNA, 72 h; series mostly up to 28.7 µM
Method in brief: as §1

CP291 = assay: as above; settings: P. falciparum in erythrocytes, SYBR Green DNA, 72 h; series mostly up to 28.7 µM
Method in brief: as §1

CP297 = assay: as above; settings: P. falciparum in erythrocytes, SYBR Green DNA, 72 h; series mostly up to 28.7 µM
Method in brief: as §1

CP305 = assay: as above; settings: P. falciparum in erythrocytes, SYBR Green DNA, 72 h; series mostly up to 28.7 µM
Method in brief: as §1

CP315 = assay: as above; settings: P. falciparum in erythrocytes, SYBR Green DNA, 72 h; series mostly up to 28.7 µM
Method in brief: as §1

CP325 = assay: as above; settings: P. falciparum in erythrocytes, SYBR Green DNA, 72 h; series mostly up to 28.7 µM
Method in brief: as §1

CP329 = assay: as above; settings: P. falciparum in erythrocytes, SYBR Green DNA, 72 h; series mostly up to 28.7 µM
Method in brief: as §1

CP335 = assay: as above; settings: P. falciparum in erythrocytes, SYBR Green DNA, 72 h; series mostly up to 28.7 µM
Method in brief: as §1

DIV14 = assay: as above; settings: P. falciparum in erythrocytes, SYBR Green DNA, 72 h; series mostly up to 28.7 µM
Method in brief: as §1

DIV17 = assay: as above; settings: P. falciparum in erythrocytes, SYBR Green DNA, 72 h; series mostly up to 28.7 µM
Method in brief: as §1

DIV30 = assay: as above; settings: P. falciparum in erythrocytes, SYBR Green DNA, 72 h; series mostly up to 28.7 µM
Method in brief: as §1

Dd2 = assay: as above; settings: P. falciparum in erythrocytes, SYBR Green DNA, 72 h; series mostly up to 28.7 µM
Method in brief: as §1

ECU = assay: as above; settings: P. falciparum in erythrocytes, SYBR Green DNA, 72 h; series mostly up to 28.7 µM
Method in brief: as §1

FAB9 = assay: as above; settings: P. falciparum in erythrocytes, SYBR Green DNA, 72 h; series mostly up to 28.7 µM
Method in brief: as §1

GB4 = assay: as above; settings: P. falciparum in erythrocytes, SYBR Green DNA, 72 h; series mostly up to 28.7 µM
Method in brief: as §1

HB3 = assay: as above; settings: P. falciparum in erythrocytes, SYBR Green DNA, 72 h; series mostly up to 28.7 µM
Method in brief: as §1

ICS = assay: as above; settings: P. falciparum in erythrocytes, SYBR Green DNA, 72 h; series mostly up to 28.7 µM
Method in brief: as §1

JCK = assay: as above; settings: P. falciparum in erythrocytes, SYBR Green DNA, 72 h; series mostly up to 28.7 µM
Method in brief: as §1

N140 = assay: as above; settings: P. falciparum in erythrocytes, SYBR Green DNA, 72 h; series mostly up to 28.7 µM
Method in brief: as §1

P93_24 = assay: as above; settings: P. falciparum in erythrocytes, SYBR Green DNA, 72 h; series mostly up to 28.7 µM
Method in brief: as §1

P94_40 = assay: as above; settings: P. falciparum in erythrocytes, SYBR Green DNA, 72 h; series mostly up to 28.7 µM
Method in brief: as §1

PAD = assay: as above; settings: P. falciparum in erythrocytes, SYBR Green DNA, 72 h; series mostly up to 28.7 µM
Method in brief: as §1

PC15 = assay: as above; settings: P. falciparum in erythrocytes, SYBR Green DNA, 72 h; series mostly up to 28.7 µM
Method in brief: as §1

PC26 = assay: as above; settings: P. falciparum in erythrocytes, SYBR Green DNA, 72 h; series mostly up to 28.7 µM
Method in brief: as §1

PC49 = assay: as above; settings: P. falciparum in erythrocytes, SYBR Green DNA, 72 h; series mostly up to 28.7 µM
Method in brief: as §1

SC27B = assay: as above; settings: P. falciparum in erythrocytes, SYBR Green DNA, 72 h; series mostly up to 28.7 µM
Method in brief: as §1

Chain of Ubiquitin carboxyl-terminal hydrolase 1 (Homo sapiens) (O94782 whole entry, looked up): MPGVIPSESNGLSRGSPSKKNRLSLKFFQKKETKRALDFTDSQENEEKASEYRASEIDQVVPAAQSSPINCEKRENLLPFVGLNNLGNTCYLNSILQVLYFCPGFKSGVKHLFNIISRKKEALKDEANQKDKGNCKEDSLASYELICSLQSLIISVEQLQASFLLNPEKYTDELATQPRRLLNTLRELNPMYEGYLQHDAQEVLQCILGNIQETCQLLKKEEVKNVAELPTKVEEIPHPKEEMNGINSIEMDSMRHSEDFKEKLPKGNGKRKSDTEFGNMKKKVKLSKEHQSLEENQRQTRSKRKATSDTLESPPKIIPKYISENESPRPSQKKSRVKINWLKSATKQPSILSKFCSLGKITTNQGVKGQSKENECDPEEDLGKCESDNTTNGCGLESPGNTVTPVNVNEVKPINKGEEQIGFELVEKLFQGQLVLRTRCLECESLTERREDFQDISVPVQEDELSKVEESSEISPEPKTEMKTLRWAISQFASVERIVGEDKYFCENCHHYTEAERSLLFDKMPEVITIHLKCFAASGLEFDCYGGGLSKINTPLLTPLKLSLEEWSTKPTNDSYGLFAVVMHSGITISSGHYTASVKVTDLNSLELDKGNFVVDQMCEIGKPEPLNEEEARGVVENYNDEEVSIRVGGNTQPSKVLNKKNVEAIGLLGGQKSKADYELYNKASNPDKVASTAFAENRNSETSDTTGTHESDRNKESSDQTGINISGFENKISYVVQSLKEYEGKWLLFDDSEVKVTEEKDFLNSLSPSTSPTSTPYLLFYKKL
Chain of Luciferin 4-monooxygenase (Photinus pyralis) (P08659 whole entry, looked up): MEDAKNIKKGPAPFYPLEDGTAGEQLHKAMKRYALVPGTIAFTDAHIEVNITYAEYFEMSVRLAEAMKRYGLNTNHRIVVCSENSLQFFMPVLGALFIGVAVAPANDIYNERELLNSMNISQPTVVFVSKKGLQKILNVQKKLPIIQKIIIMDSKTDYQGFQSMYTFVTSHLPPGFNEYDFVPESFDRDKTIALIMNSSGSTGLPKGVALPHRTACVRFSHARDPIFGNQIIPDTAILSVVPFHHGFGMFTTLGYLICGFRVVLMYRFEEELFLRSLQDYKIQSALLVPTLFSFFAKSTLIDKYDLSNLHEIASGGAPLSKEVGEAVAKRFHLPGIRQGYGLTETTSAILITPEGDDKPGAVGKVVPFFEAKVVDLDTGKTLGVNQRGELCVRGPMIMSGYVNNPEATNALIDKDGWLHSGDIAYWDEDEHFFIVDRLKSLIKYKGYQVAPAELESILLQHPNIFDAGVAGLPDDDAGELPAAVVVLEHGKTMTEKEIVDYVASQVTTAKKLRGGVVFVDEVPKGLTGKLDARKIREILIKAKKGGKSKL

CC(N)C(=O)NCC(=O)NC1CSSCC(C(=O)O)NC(=O)C(CO)NC(=O)C(C(C)O)NC(=O)C(Cc2ccccc2)NC(=O)C(C(C)O)NC(=O)C(CCCCN)NC(=O)C(Cc2c[nH]c3ccccc23)NC(=O)C(Cc2ccccc2)NC(=O)C(Cc2ccccc2)NC(=O)C(CC(N)=O)NC(=O)C(CCCCN)NC1=O (stereo not given)
inactive: Potency [1] | Potency [2] | Potency [3] | Potency [4] | activity, negative = inhibition ([5]; parasite line A) 12% | activity, negative = inhibition ([5]; parasite line B) 4.8% | Potency (3D7) | Potency (7G8) | Potency (AA1029) | Potency (AS120) | Potency (ATS189) | Potency (ATS95) | Potency (C2A) | Potency (CP185) | Potency (CP191) | Potency (CP192) | Potency (CP194) | Potency (CP201) | Potency (CP203) | Potency (CP211) | Potency (CP215) | Potency (CP217) | Potency (CP237) | Potency (CP238) | Potency (CP247) | Potency (CP250) | Potency (CP252) | Potency (CP256) | Potency (CP260) | Potency (CP262) | Potency (CP265) | Potency (CP266) | Potency (CP268) | Potency (CP269) | Potency (CP286) | Potency (CP291) | Potency (CP297) | Potency (CP305) | Potency (CP315) | Potency (CP325) | Potency (CP329) | Potency (CP335) | Potency (DIV14) | Potency (DIV17) | Potency (DIV30) | Potency (Dd2) | Potency (ECU) | Potency (FAB9) | Potency (GB4) | Potency (HB3) | Potency (ICS) | Potency (JCK) | Potency (N140) | Potency (P93_24) | Potency (P94_40) | Potency (PAD) | Potency (PC15) | Potency (PC26) | Potency (PC49) | Potency (SC27B)
